Measured values as given in PubChem BioAssay AID1209 (Sanford-Burnham Center for Chemical Genomics, 2008).
Hit rate of the full screen: of about 190,000 compounds, about 810 (0.43%) were called active. The sample as a whole holds a higher share of actives than the screen did. Values without a mark were called inactive. Rule as the data show it: active = inhibition above about 50%; inactive = the rest.

What follows are compounds tested against Mannose-6-phosphate isomerase (Homo sapiens) (UniProt P34949) (assay: MPI enzyme activity inhibition – biochemical, fluorescence intensity, coupled assay, primary screen (AID 1209;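 also: plate controls were DMSO vehicle for no effect and wells lacking substrate for full effect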)). Details: purified PMI enzyme, at 20 µM, active compounds read high.
Sequence of Mannose-6-phosphate isomerase (Homo sapiens) (P34949 whole entry, looked up): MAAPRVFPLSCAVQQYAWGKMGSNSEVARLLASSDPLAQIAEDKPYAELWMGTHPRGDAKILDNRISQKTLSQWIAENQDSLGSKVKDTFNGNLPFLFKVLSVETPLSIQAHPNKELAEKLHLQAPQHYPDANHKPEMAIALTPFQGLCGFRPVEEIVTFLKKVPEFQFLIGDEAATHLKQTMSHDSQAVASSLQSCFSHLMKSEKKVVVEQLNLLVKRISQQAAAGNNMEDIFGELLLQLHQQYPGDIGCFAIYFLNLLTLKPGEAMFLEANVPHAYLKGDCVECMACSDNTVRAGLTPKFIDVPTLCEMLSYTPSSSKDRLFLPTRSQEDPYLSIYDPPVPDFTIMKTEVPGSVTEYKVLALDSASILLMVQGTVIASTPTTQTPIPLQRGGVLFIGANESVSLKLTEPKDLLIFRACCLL

Q: With `CCOC(=O)c1c(C)oc2c1c(C(c1cccnc1)N1CCOCC1)c(O)c1ccccc12` (stereo not given) as the compound, how does the inhibition read?
A: The inhibition was 22.6%.

Q: How did the inhibition turn out when `O=C(CSC1=Nc2ccccc2C2CC=NN12)Nc1ccc(F)cc1Cl` (stereo not given) was run?
A: The inhibition was 12.3%.

Q: Which inhibition does the source give for `O=C(NNC(=O)C1CCCN(S(=O)(=O)c2cccc(F)c2)C1)C1CC1` (stereo not given) here?
A: The inhibition was 6.8%.

Q: With `O=C(COc1ccccc1-c1ccccc1)N/N=C/c1ccc2ccccc2c1` as the compound, how does the inhibition read?
A: The inhibition was 8.9%.

Q: `COc1cc(C(=S)NCc2ccccc2)cc(Br)c1O` was tested. Which inhibition did it give?
A: The inhibition was 68.6% (active).

Q: For `COc1ccccc1NS(=O)(=O)c1cc(NC(=O)Nc2ccc(Cl)cc2Cl)ccc1N1CCCCC1`, which inhibition is on record?
A: Its inhibition is 2%.

Q: For `Cc1ccc(S(=O)(=O)NC(N)=NCCc2ccc(Cl)cc2)cc1C`, which inhibition is on record?
A: The inhibition was 15.4%.

Q: Which inhibition does the source give for `COc1ccc(S(=O)(=O)n2nc(OC(C)=O)cc2N)cc1` here?
A: Its inhibition is -1.2%.

Q: Which inhibition does the source give for `CCCCCn1c(NC(=O)c2ccco2)c(S(=O)(=O)c2ccc(C)cc2)c2nc3ccccc3nc21` here?
A: The inhibition was 20%.

Q: Which inhibition does the source give for `O=C(O)CCn1cc(/C=C2\SC(=S)NC2=O)c(-c2ccccc2)n1` here?
A: Its inhibition is -4.7%.

Q: With `CC1=C/C(=N\OC(=O)/C=C/c2ccccc2)C(C)=CC1=O` as the compound, how does the inhibition read?
A: The inhibition was 3.5%.

Q: For `COC(=O)C(N)Cc1ccc(O)cc1` (stereo not given), which inhibition is on record?
A: The inhibition was -4.5%.

Q: Which inhibition does the source give for `S=C(N/N=C/c1ccccc1Cl)Nc1ccccc1` here?
A: Its inhibition is 12.3%.

Q: Which inhibition does the source give for `Cc1ccc(SCc2cn3cccnc3n2)cc1` here?
A: The inhibition was 12.5%.

Q: Which inhibition does the source give for `CCOC(=O)c1sc(N/N=C/c2ccccc2)nc1C` here?
A: Its inhibition is 60.3% (active).

Q: With `CCOC(=O)NC1(NCc2ccccc2)Oc2ccccc2O1` as the compound, how does the inhibition read?
A: Its inhibition is 51.2% (active).

Q: How did the inhibition turn out when `O=C(CSC1CC(=O)N(c2ccc(C(=O)O)cc2)C1=O)Nc1ccc(Cl)cc1` (stereo not given) was run?
A: Its inhibition is -7.6%.

Q: Which inhibition does the source give for `CCOc1ccc(NC(=O)NCC2CCN(c3ccc(OC)cc3)C2)cc1` (stereo not given) here?
A: Its inhibition is 23.3%.

Q: How did the inhibition turn out when `O=C(CSc1nnc(-c2ccccc2)c(-c2ccccc2)n1)NC1CCS(=O)(=O)C1` (stereo not given) was run?
A: The inhibition was -3.8%.

Q: `CCOC(=O)c1cnc2c(ccc3ccccc32)c1NCCO` was tested. Which inhibition did it give?
A: The inhibition was 103% (active).

Q: With `CCOC(=O)c1c(NC(=S)Nc2cc([N+](=O)[O-])ccc2OC)sc2c1CCCCC2` as the compound, how does the inhibition read?
A: The inhibition was 28.1%.

Q: How did the inhibition turn out when `COc1ccc2nc(NNC(=O)C3COc4ccccc4O3)sc2c1` (stereo not given) was run?
A: Its inhibition is -43.9%.

Q: `O=C(CSc1nc2ccc(Cl)cc2[nH]1)NCc1ccco1` was tested. Which inhibition did it give?
A: Its inhibition is 1.5%.

Q: How did the inhibition turn out when `N#Cc1c(NC(=O)Cn2nc(C(F)(F)F)c3c2CCCC3)sc2c1CCC2` was run?
A: Its inhibition is 56.8% (active).

Q: `CCC[n+]1c(C)sc2c(OC)ccc(OC)c21` was tested. Which inhibition did it give?
A: The inhibition was 3.5%.

Q: How did the inhibition turn out when `CCOC(=O)c1c(-c2ccc(C)cc2)cn2ccccc12` was run?
A: Its inhibition is -10.2%.

Q: With `CC(C)CN=Cc1c(O)c([N+](=O)[O-])cc2oc3c(c12)CCCC3` as the compound, how does the inhibition read?
A: The inhibition was 53.1% (active).

Q: With `COc1ccc(NS(=O)(=O)c2ccc(N3CCOCC3)c(NC(=O)c3ccc(OC)cc3)c2)cc1` as the compound, how does the inhibition read?
A: The inhibition was 9.7%.

Q: `COc1ccc(-c2csc(Nc3ccc(C)cn3)n2)cc1` was tested. Which inhibition did it give?
A: The inhibition was -1.5%.

Q: `COc1ccccc1-c1nnc(NC(=O)C(C)Sc2nncn2C)s1` (stereo not given) was tested. Which inhibition did it give?
A: Its inhibition is -2.1%.

Q: With `Cc1c(C(=O)N/N=C/c2ccccc2)[nH]c2ccc(Cl)cc12` as the compound, how does the inhibition read?
A: Its inhibition is 2.8%.

Q: For `COc1cccc(C(=O)/C=C/c2ccc(N3CCCCC3)c([N+](=O)[O-])c2)c1`, which inhibition is on record?
A: The inhibition was 14.3%.

Q: `COc1ccc(CNC(=O)C(c2cccs2)N(C(=O)c2csnn2)C2CC2)cc1` (stereo not given) was tested. Which inhibition did it give?
A: The inhibition was 93% (active).

Q: Which inhibition does the source give for `COc1ccc(C(=O)C2CCCN(C(=O)c3ccccc3C(C)=O)C2)cc1F` (stereo not given) here?
A: The inhibition was -0.2%.

Q: `C=CCN1C(=O)C(C)(C)Nc2ccccc21` was tested. Which inhibition did it give?
A: The inhibition was 6.9%.

Q: With `COc1cc(C(=S)N2CCCC2)cc(Cl)c1O` as the compound, how does the inhibition read?
A: The inhibition was 4.8%.

Q: For `CCOCc1nnc(NC(=O)CSc2ccccc2)s1`, which inhibition is on record?
A: The inhibition was 6.1%.

Q: `CC(OC(=O)C1=COCCO1)C(=O)Nc1cc(S(=O)(=O)N2CCCCC2)ccc1Cl` (stereo not given) was tested. Which inhibition did it give?
A: The inhibition was -6.3%.

Q: For `Oc1ccc2ccccc2c1C=NC12CN3CCN(CN(C3)C1)C2`, which inhibition is on record?
A: The inhibition was 67.7% (active).

Q: `O=C(CCCCCC(=O)N(CCO)CCO)N(CCO)CCO` was tested. Which inhibition did it give?
A: Its inhibition is -2.9%.

Q: `COC(=O)CNC(=O)Cn1cnc2sc(C)c(S(=O)(=O)N3CCC(C)CC3)c2c1=O` was tested. Which inhibition did it give?
A: Its inhibition is -9%.

Q: How did the inhibition turn out when `Cc1nn(CC(=O)Nc2nccs2)c(C)c1[N+](=O)[O-]` was run?
A: Its inhibition is -3.9%.

Q: How did the inhibition turn out when `COc1cc(OC)c(C2CC(=O)N3CN(c4ccccc4)CSC3=C2C#N)cc1OC` (stereo not given) was run?
A: Its inhibition is 41.2%.

Q: With `Cc1ccc(NC(=O)CN(C)S(=O)(=O)c2cccc3cccnc23)cc1` as the compound, how does the inhibition read?
A: Its inhibition is 11.9%.

Q: `Cc1cc(=O)c(C(=O)O)cn1Nc1ccc(F)cc1` was tested. Which inhibition did it give?
A: The inhibition was -5.7%.

Q: `CCOC(=O)N1CCN(Cc2ccccn2)CC1` was tested. Which inhibition did it give?
A: The inhibition was 3.7%.

Q: How did the inhibition turn out when `CC1=Nc2cccc3cccc(c23)N1C` was run?
A: The inhibition was 25.2%.

Q: With `C/C(=N\O)C(=O)C(CN1CCCCC1)CN1CCCCC1` as the compound, how does the inhibition read?
A: Its inhibition is 52.4% (active).

Q: With `COc1ccccc1NC(=O)c1ccc(NC(=O)COC(=O)C2CCCCC2)cc1` as the compound, how does the inhibition read?
A: The inhibition was 10.6%.

Q: `Cc1ccc(CNC(=O)CCCCn2c(=O)[nH]c3ccsc3c2=O)cc1` was tested. Which inhibition did it give?
A: Its inhibition is -4.3%.

Q: How did the inhibition turn out when `C=CCNC(=S)NNC(=O)c1ccc(=O)n(Cc2ccccc2)c1` was run?
A: Its inhibition is -1.4%.

Q: Which inhibition does the source give for `COc1ccc2c(c1)CCc1sc(NC(=O)c3ccc(C)cc3)nc1-2` here?
A: Its inhibition is 19.4%.

Q: `CCOC(=O)c1cccc(NC(=O)CSc2nnnn2C)c1` was tested. Which inhibition did it give?
A: The inhibition was -7.4%.

Q: With `CC(C)OC(=O)c1cccc(C(=O)O)n1` as the compound, how does the inhibition read?
A: Its inhibition is 21.8%.

Q: Which inhibition does the source give for `O=C(Nc1ccccc1)c1sccc1Oc1ccc([N+](=O)[O-])cc1F` here?
A: The inhibition was -6%.

Q: Which inhibition does the source give for `CN1CCc2cccc3c2[C@@H]1Cc1ccc(O)c(O)c1-3` here?
A: The inhibition was 64.3% (active).

Q: `COc1cccc(OCc2nc(-c3cccc([N+](=O)[O-])c3)no2)c1` was tested. Which inhibition did it give?
A: Its inhibition is 4.9%.

Q: Which inhibition does the source give for `Cc1cccc(CSc2nc(N)c(C#N)c(-c3cccs3)c2C#N)c1` here?
A: The inhibition was 6.6%.

Q: Which inhibition does the source give for `COc1ccccc1NS(=O)(=O)c1cccc(C(=O)NN=C2CCCCCC2)c1` here?
A: Its inhibition is -1.7%.

Q: How did the inhibition turn out when `O=C(NCC1CCCO1)c1ccccc1` (stereo not given) was run?
A: The inhibition was 11.6%.

Q: For `CCOC(=O)c1c(NC(=S)Nc2ccc(Cl)cc2)sc(C)c1C`, which inhibition is on record?
A: The inhibition was -3.5%.

Q: For `COC(=O)c1cccc(NS(=O)(=O)c2ccc(NC(C)=O)cc2)c1C`, which inhibition is on record?
A: The inhibition was -4.2%.

Q: `c1ccc(CCc2nn3c(Cc4ccccc4)nnc3s2)cc1` was tested. Which inhibition did it give?
A: Its inhibition is 38.2%.

Q: Which inhibition does the source give for `O=C(CCN1CCN(c2ccccc2F)CC1)Nc1ccccc1F` here?
A: Its inhibition is -9.9%.

Q: How did the inhibition turn out when `CCNc1nc(NCC)nc(N/N=C/c2ccc(N(C)C)cc2)n1` was run?
A: Its inhibition is -12.9%.

Q: With `CC(C)c1ccc(/C=N/Nc2cc(N3CCOCC3)nc(N3CCOCC3)n2)cc1` as the compound, how does the inhibition read?
A: Its inhibition is 77% (active).

Q: How did the inhibition turn out when `CC1(C)CC(=O)c2sc(NC(=O)c3ccc4ncsc4c3)nc2C1` was run?
A: Its inhibition is -7.8%.

Q: Which inhibition does the source give for `COC(=O)C(C(=O)OC)=C(/C=C/C=C/N(C)C)N(C)C` here?
A: Its inhibition is 2.5%.

Q: Which inhibition does the source give for `COc1ccccc1N1CCN(C(=O)C2CCN(S(=O)(=O)N3CCOCC3)CC2)CC1` here?
A: The inhibition was -6.6%.

Q: `COc1ccc2ccccc2c1C1CC(=O)N2CN(C3CCCCC3)CSC2=C1C#N` (stereo not given) was tested. Which inhibition did it give?
A: The inhibition was 25.9%.

Q: With `C[N+]1(CC#CC(O)(c2ccccc2)c2ccccc2)CCCC1` as the compound, how does the inhibition read?
A: The inhibition was 21.6%.

Q: Which inhibition does the source give for `COc1nc(/C(N)=N/O)nc(N2CCCCC2)n1` here?
A: The inhibition was 66.9% (active).

Q: Which inhibition does the source give for `CC12CCC3(CO)COC(c4ccccc4O1)C2C3` (stereo not given) here?
A: Its inhibition is 3.4%.

Q: With `CC(C)CN(CC(C)C)S(=O)(=O)N1CCC(C(=O)NCc2cccnc2)CC1` as the compound, how does the inhibition read?
A: The inhibition was 55.2% (active).

Q: `O=C(/C=C/c1ccc(Cl)cc1)NC(=S)Nc1ccc(CN2CCOCC2)cc1` was tested. Which inhibition did it give?
A: Its inhibition is 20.8%.

Q: Which inhibition does the source give for `O=C(CN1CCCCC1)NCCNc1ccc(C(F)(F)F)cc1[N+](=O)[O-]` here?
A: The inhibition was 3.9%.

Q: Which inhibition does the source give for `CC(C)(C)Cc1nnc(NC(=O)Cc2ccc([N+](=O)[O-])cc2)s1` here?
A: Its inhibition is -4.5%.

Q: `Oc1ccc(/C=N/n2c(-c3ccco3)csc2=Nc2cccnc2)c(O)c1` was tested. Which inhibition did it give?
A: The inhibition was -1.6%.

Q: For `CCOc1ccc2c(c1)n([O-])c1c([n+]2=O)CCCC1`, which inhibition is on record?
A: Its inhibition is 56.8% (active).

Q: `COCc1[nH]nc2c1C(c1cc(OC)c(O)c(OC)c1)C(C#N)=C(N)O2` (stereo not given) was tested. Which inhibition did it give?
A: Its inhibition is 53.8% (active).

Q: Which inhibition does the source give for `Cc1nc(N2CCCCC2)c(C#N)c(C)c1[N+](=O)[O-]` here?
A: Its inhibition is 1.3%.

Q: `Cc1ccc(-c2nc3ccccc3c(=O)n2NC(=S)N(C)C)cc1` was tested. Which inhibition did it give?
A: Its inhibition is 16.6%.

Q: Which inhibition does the source give for `CC1(C)CC(N2CCCCC2)=CC(=[N+]2CCCCC2)C1` here?
A: Its inhibition is 34.9%.

Q: How did the inhibition turn out when `Cc1ccc2c(nc3s/c(=C/c4cccs4)c(=O)n32)c1C` was run?
A: The inhibition was -7.9%.

Q: With `CCOc1ccc(C2CC(c3cccc(C)c3)n3ncnc3N2)cc1` (stereo not given) as the compound, how does the inhibition read?
A: Its inhibition is 2.6%.

Q: With `Cc1oc2c(c1C(=O)c1ccc(Cl)cc1)C(=O)C(=O)c1ccccc1-2` as the compound, how does the inhibition read?
A: The inhibition was 63.9% (active).

Q: `O=C1CNC(=O)c2c(nc3n2CCC3)N1` was tested. Which inhibition did it give?
A: Its inhibition is -20.3%.

Q: For `CCOC(=O)C[n+]1c(C)sc2ccc(OC)cc21`, which inhibition is on record?
A: Its inhibition is 3.3%.

Q: How did the inhibition turn out when `O=C(NCCc1c[nH]c2ccccc12)C(=O)NCC1OCCCN1S(=O)(=O)c1cccs1` (stereo not given) was run?
A: Its inhibition is 5.3%.

Q: For `Cc1oc2c(c1C(=O)O)C(=O)c1ccccc1C2=O`, which inhibition is on record?
A: Its inhibition is -55.2%.
